aSyn rescue: alpha-synuclein toxicity inhibition in yeast | 370,000 tested, 0.14% active | Yeast expressing alpha-synuclein, growth rescue, BacTiter-Glo, 24 h | Potency, µM (doses to about 46.1 µM), for the others: at the highest dose growth rescue (activation), hits mostly activators; also: % of control where 0% means no effect; nearly all actives have a fitted effect of over 65% in size
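Rescue of yeast growth: cells expressing toxic alpha-synuclein, induced in galactose at OD600 0.02, incubated with compound 24 h at 30 C. ATP luminescence quantified growth; inhibitors of toxicity appear as activators.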
Mm-Cpn inhibitor: inhibitors of Methanococcus maripaludis chaperonin TRiC (MmCpn); purified Mm-Cpn ATPase, ADP Transcreener TR-FRET; Potency, µM (series often up to 76.9 µM), for inactives: top-dose activity, negative = inhibition, most hits filed as inhibitors; 330,000 tested, 0.031% active; AID 504842; also: % is scaled to controls: 0 for no effect and ±100 for the full control effect; nearly all actives have a fitted effect of over 80% in size
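25 nM Mm-CPN + cpd, 10 min 37°C; + 10 uM ATP, 30 min 37°C; buffer 30 mM Tris pH 7.4, 100 mM KCl, 5 mM MgCl2, 1 mM DTT; Transcreener ADP HTRF detection 30 min RT.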
FUS yeast rescue: rescues growth of FUS-expressing yeast; Potency, µM (titrated, usually from 76.6 µM), usual class: activators; 390,000 tested, 0.24% active; S. cerevisiae FUS-expressing, growth rescue, OD600, 24 h;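 also: plate controls were DMSO vehicle for no effect and reference control for full effect; nearly all actives have a fitted effect of over 55% in size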
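Compound concentration series was pinned onto galactose-induced FUS-expressing yeast seeded at OD 0.005. Plates sat 24hr at 30C; absorbance at 600 nm gave growth. DMSO served as background control.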
Abeta rescue: compounds reversing amyloid beta toxicity in yeast. yeast expressing A-beta42, growth rescue, OD600, 48 h; response scale: 0% DMSO, 100% iron-clioquinol control. Potency, µM (top dose mostly 46.1 µM), actives largely listed as activators. 410,000 tested, 0.063% active. AID 1347071; also: nearly all actives have a fitted effect of over 55% in size
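Yeast growth medium received pinned compounds, then yeast cells expressing toxic A-beta were added; plates incubated at 30 C for 48 hr. Growth read as absorbance at 600 nm, normalized to DMSO and equimolar FeCl3 plus clioquinol controls.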
ClpP mod: qHTS Assay for Activators of ClpP. ATP-dependent Clp protease proteolytic subunit (Bacillus subtilis (strain 168)), P80244. purified B. subtilis ClpP, FRET peptide cleavage, 20 min. Potency, µM (top dose mostly 57.5 µM), without a hit: at the highest dose activity change, negative = active. 340,000 tested, 1.9% active. AID 651965, 2013; active = well fitted falling curve with a large enough effect; inconclusive = small, poorly fitted or top-dose-only effect; inactive = no such curve, though single readings can be large or run the other way; also: the source files actives as falling curves though it sought activators and does not explain the sign; nearly all actives have a fitted effect of over 65% in size
Target sequence (P80244 whole entry, looked up): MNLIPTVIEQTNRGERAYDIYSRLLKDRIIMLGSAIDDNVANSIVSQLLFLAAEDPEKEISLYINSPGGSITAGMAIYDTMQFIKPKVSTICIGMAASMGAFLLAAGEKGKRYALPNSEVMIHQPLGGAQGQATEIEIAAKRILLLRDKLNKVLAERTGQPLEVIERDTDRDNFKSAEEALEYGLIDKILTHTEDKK
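ClpP 10 microg/mL final, pH 8 Tris/KCl buffer with BSA, glycerol, Tween-20; compound pinned in; FRET-FV substrate; RT 20 min; Ex320/Em430; ΔFRET vs ADEP 5.8 microM, DMSO, no enzyme.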
TDP43 rescue: TDP-43 toxicity inhibition in yeast; AID 652104; Potency, µM (top dose mostly 46.1 µM), for inactives: at the highest dose growth rescue (activation), most hits filed as activators; TDP-43 expressing yeast growth rescue, BacTiter-Glo, 24 h; 410,000 tested, 1.8% active; also: % of control where 0% means no effect; nearly all actives have a fitted effect of over 50% in size
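In this qHTS, compounds that restore growth of yeast expressing TDP-43 appear as activators. Cells (OD600=0.02, galactose medium, raffinose-pregrown) are incubated with compound 24 hr at 30 deg C and growth is quantified by BacTiter-Glo.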
Numbers without * were called inactive; [ ] = remark or other dose. Sampled rows, rich in hits. Any-hit rate of the full collection: about 3.6%. Unless noted, calls follow the shape of the dose curve; as a rule, active = well fitted curve in the direction sought with a large enough effect; inconclusive = small, poorly fitted or top-dose-only effect, or another doubt; inactive = no such curve, though single readings can be large; an effect the other way counts as inactive or inconclusive. Potency is read from the fitted curve at half-maximal effect.

`CCOC(=O)C1(Cc2cccc(Cl)c2)CCCN(C(=O)c2cc(C)[nH]n2)C1` (stereo not drawn) gave aSyn rescue 1%, Mm-Cpn inhibitor 3%, FUS yeast rescue inactive, Abeta rescue inactive, ClpP mod 28µM* and TDP43 rescue 10%.
Screening O=C(Nc1ccc(C(F)(F)F)cc1)C(Cc1ccccc1)n1cccc1 (stereo not drawn) returned aSyn rescue -11%, FUS yeast rescue inactive, Abeta rescue inactive, ClpP mod -17% and TDP43 rescue -60%.
NC(=S)N/N=C/c1ccc(-c2cccc([N+](=O)[O-])c2)o1 was read as aSyn rescue 1%, Mm-Cpn inhibitor -4%, Abeta rescue inactive, ClpP mod 1% and TDP43 rescue 10%.
For COC(=O)[C@H](CC(C)C)N1Cc2nnn(CC3CCCCC3)c2-c2cc(F)ccc2S1(=O)=O the results were FUS yeast rescue inactive.
C=CCc1ccccc1OCC(=O)N/N=C/c1ccc(OC(C)=O)cc1OC(C)=O was read as aSyn rescue 13µM*, Mm-Cpn inhibitor -1%, FUS yeast rescue inactive, Abeta rescue inactive, ClpP mod 26% and TDP43 rescue -8%.
For Cc1ccc(NC(=O)/C(C#N)=C/c2ccc(Sc3nc(C)cc(C)n3)o2)cc1 the results were aSyn rescue -8%, Mm-Cpn inhibitor 0%, FUS yeast rescue inactive, Abeta rescue inactive, ClpP mod 1% and TDP43 rescue -18%.
Screening CC(=O)c1cnc2nc(SCc3ccc(Cl)cc3)nn2c1C returned aSyn rescue 12%, Mm-Cpn inhibitor -4%, FUS yeast rescue inactive, Abeta rescue inactive, ClpP mod 0% and TDP43 rescue 14µM*.
CCN(CC)CCCN(Cc1cc2cc3c(cc2[nH]c1=O)OCCO3)C(=O)Nc1ccc(F)cc1 was read as aSyn rescue 0%, Mm-Cpn inhibitor -11%, FUS yeast rescue inactive, Abeta rescue inactive, ClpP mod 28µM* and TDP43 rescue -4%.
`Cc1ccc(NC(=O)CN2CCN(S(=O)(=O)c3cccs3)CC2)cc1S(=O)(=O)N(C)C` gave aSyn rescue -1%, Mm-Cpn inhibitor -1%, FUS yeast rescue inactive, Abeta rescue inactive, ClpP mod 32µM* and TDP43 rescue 0%[9.22 µM].
Screening COc1ccc(CCC(=O)Nc2ccc(N3CCOCC3)c(S(=O)(=O)Nc3ccc(OC)cc3)c2)cc1 returned aSyn rescue -1%, FUS yeast rescue inactive, Abeta rescue inactive, ClpP mod -2% and TDP43 rescue -4%.
`Cc1nc2scc(C)n2c(=O)c1S(=O)(=O)NCCc1ccc(Cl)cc1` gave aSyn rescue 1%, Mm-Cpn inhibitor -1%, FUS yeast rescue inactive, Abeta rescue inactive and TDP43 rescue -3%.
`COc1ccc(C2C(=O)N(C3CCC(C)CC3)CC(=O)N2Cc2ccc(C)cc2)cc1OC` (stereo not drawn) gave FUS yeast rescue inactive, Abeta rescue inactive, ClpP mod -4% and TDP43 rescue 7%.
CCN(C(=O)CCS(=O)(=O)c1cc2[nH]c(=O)c(=O)[nH]c2cc1C)c1ccccc1 was read as FUS yeast rescue inactive, Abeta rescue inactive, ClpP mod 32µM* and TDP43 rescue 4%.
Screening O=C(CSc1ccnc(=O)[nH]1)NCc1ccc(F)cc1 returned FUS yeast rescue inactive, Abeta rescue inactive, ClpP mod -3% and TDP43 rescue 3.2µM*.
COC(=O)[C@@H]1N2C(=O)[C@@H](NC(=O)C(C)Oc3ccccc3)[C@H]2SC1(C)C (stereo partly drawn) was read as ClpP mod 1%.
CCOC(=O)CSc1nc(-c2ccncc2)ccc1C#N was read as aSyn rescue 10%, Mm-Cpn inhibitor -6%, FUS yeast rescue inactive, Abeta rescue inactive, ClpP mod inconclusive and TDP43 rescue 24%.
For CC(=O)Oc1ccc(-c2nc3cc(Cl)ccc3c(=O)o2)cc1 the results were aSyn rescue 0%, Mm-Cpn inhibitor 0%, FUS yeast rescue inactive, Abeta rescue inactive and TDP43 rescue 4µM*.
CC(=O)Nc1ccc(S(=O)(=O)Nc2nc3ccccc3nc2Nc2cccc(O)c2)cc1 was read as aSyn rescue 7%, Mm-Cpn inhibitor -3%, FUS yeast rescue inactive, Abeta rescue inactive and TDP43 rescue -11%.
For CS(=O)(=O)c1ccccc1COC(=O)Nc1ccc(Cl)cc1 the results were aSyn rescue 5%, Mm-Cpn inhibitor 2%, FUS yeast rescue inactive, Abeta rescue inactive, ClpP mod -1% and TDP43 rescue 13µM*.
`CCOc1ccc(Nc2nn(-c3ccc(OC(F)(F)F)cc3)nc2C(C)=O)cc1` gave FUS yeast rescue inactive, Abeta rescue inactive, ClpP mod 3% and TDP43 rescue -2%.
`O=C(CSc1c2c(nc3cc(Cl)ccc13)CCCC2)N1CCN(c2ccccc2F)CC1` gave FUS yeast rescue inactive, Abeta rescue inactive, ClpP mod 0% and TDP43 rescue 35µM*.
Screening NS(=O)(=O)c1ccc(CCNc2nc3c(-c4cccc(F)c4)nnn3c3ccccc23)cc1 returned aSyn rescue 5%, Mm-Cpn inhibitor -1%, Abeta rescue inactive, ClpP mod 22µM* and TDP43 rescue 21%.
`COc1ccc(S(=O)(=O)Nc2cccc(-c3ccc(N4CCCC4)nn3)c2)cc1F` gave FUS yeast rescue inactive, Abeta rescue inactive, ClpP mod -1% and TDP43 rescue 10%.
Cn1nc(C(=O)NCc2ccccc2)c2c1-c1ccccc1SC2 was read as FUS yeast rescue inactive, Abeta rescue inactive, ClpP mod -2% and TDP43 rescue 20µM*.
Screening COC(=O)C1=C(O)CSC1=Nc1ccccc1 returned aSyn rescue -10%, Mm-Cpn inhibitor 1%, FUS yeast rescue inactive, Abeta rescue inactive, ClpP mod 1% and TDP43 rescue 11%.
`CCCOC(=O)CSc1nc(N)c(C#N)c(-c2ccco2)c1C#N` gave aSyn rescue 0%, FUS yeast rescue inactive, Abeta rescue inactive, ClpP mod 25µM* and TDP43 rescue 25%.
For COC(=O)c1cc2oc(C)cc2n1Cc1ccc(Cl)cc1 the results were FUS yeast rescue inactive, Abeta rescue inactive, ClpP mod -9% and TDP43 rescue 12%.
For CCC(=O)c1ccc(OCC(=O)Nc2nc(-c3cccnc3)cs2)cc1 the results were aSyn rescue 0%, Mm-Cpn inhibitor -1%, FUS yeast rescue inactive, Abeta rescue inactive, ClpP mod 32µM* and TDP43 rescue -2%.
